Shown are actives, neighbours in structure and some others; about 3.3% of the full set was active somewhere.
PfG6PD inh: PfG6PD enzyme inhibitors, primary screen, biochemical, fluorescence intensity, uHTS. glucose-6-phosphate dehydrogenase-6-phosphogluconolactonase (Plasmodium falciparum 3D7). PfGluPho enzyme, NADPH resazurin-diaphorase fluorescence. inhibition, % at 20 µM. hit rate 0.78% among 350,000. AID 504690, 2011;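 active = inhibition reaching at least a set limit at 20 µM in the primary screen, cut at about 59% in these data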
MBD2 DNA inh: inhibitors of MBD2 binding to methylated DNA, primary screen, biochemical, TR-FRET, DNA-binding domain, human; MBD2 binding to methylated oligonucleotide; Methyl-CpG-binding domain protein 2 (Homo sapiens), Q9UBB5; hit rate 0.31% among 370,000; inhibition, % at 4.4 µM; AID 686964, 2013; in the data active = inhibition above about 13%
Target sequence (Q9UBB5 whole entry, looked up, the tested form may be a part): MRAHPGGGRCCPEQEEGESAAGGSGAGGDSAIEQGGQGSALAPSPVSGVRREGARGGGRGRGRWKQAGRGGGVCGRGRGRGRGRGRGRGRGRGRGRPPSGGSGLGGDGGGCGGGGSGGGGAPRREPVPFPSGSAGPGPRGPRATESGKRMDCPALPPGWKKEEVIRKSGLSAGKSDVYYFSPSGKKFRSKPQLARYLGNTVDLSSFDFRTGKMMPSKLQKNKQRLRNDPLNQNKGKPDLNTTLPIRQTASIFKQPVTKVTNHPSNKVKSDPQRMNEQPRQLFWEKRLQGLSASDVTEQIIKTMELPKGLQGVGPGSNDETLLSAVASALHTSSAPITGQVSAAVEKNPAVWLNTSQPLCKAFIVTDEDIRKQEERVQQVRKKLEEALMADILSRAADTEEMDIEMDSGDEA
PfM18AAP inh: PfM18AAP inhibitors, malaria aminopeptidase, primary screen, biochemical, QFRET, recombinant enzyme; H-Glu-NHMec fluorogenic cleavage; hit rate 1.2% among 290,000; inhibition, % at 7.35 µM; M18 aspartyl aminopeptidase (Plasmodium falciparum 3D7);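 active = inhibition above the campaign mean inhibition over all tested compounds plus 3 SD, cut at about 28% in these data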
UHRF1 binding: UHRF1 methylated DNA binding inhibitors, primary screen, counter-screen for MBD2 inhibitor project, biochemical, TR-FRET, human UHRF1, single concentration | E3 ubiquitin-protein ligase UHRF1 (Homo sapiens), Q96T88 | UHRF1 binding to methylated oligo | inhibition, % at 4.4 µM | hit rate 0.75% among 370,000; in the data active = inhibition above about 21%;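 also: UHRF1 SRA domain binding a hemimethylated CpG hairpin DNA probe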
PRMT1 inh: PRMT1 methyltransferase inhibitors, primary screen, biochemical, fluorescence polarization; recombinant PRMT1, activity-based probe fluorescence polarization; inhibition, % at 2.79 µM; hit rate 1.3% among 370,000;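 active = inhibition above about 21% made by adding two undisclosed values, limit read from the data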
A number is an active result; . = inactive; / = not tested or not shown.

SMILES | PfG6PD inh | MBD2 DNA inh | PfM18AAP inh | UHRF1 binding | PRMT1 inh
CC(C)c1ccc(N2C(=O)NC(=O)/C(=C\C=C\c3ccco3)C2=O)cc1 | . | . | . | 24.1 | .
C=CCn1c(O)c(C(C)=Nc2cc(OC)ccc2OC)c(=O)[nH]c1=O | . | . | . | . | .
O=C1NC(=S)N(c2ccccc2)C(=O)C1C(c1ccncc1)C1C(=O)NC(=S)N(c2ccccc2)C1=O (centres undefined) | . | . | . | . | 28.2
NCC(CC(=O)O)c1ccc(Cl)cc1 (centres undefined) | . | . | . | 24.9 | .
CCn1nc(-c2cccs2)nc2c(=O)n(C)c(=O)nc1-2 | 107.1 | / | / | / | /
CC(Cc1cccs1)NCc1ccccc1 (centres undefined) | . | . | . | 29.3 | .
CCN1C[C@]2(CO)CC[C@H](OC)[C@@]34C5C[C@H]6[C@H](OC)C5[C@](O)(C[C@H]6OC)[C@@H](C(OC)C23)[C@@H]14 (some centres undefined) | . | . | / | . | .
Cn1c(O)c(/C=C2\C=Nc3ccccc32)c(=O)n(C)c1=O | . | . | . | . | .
CN(C)CC#CCn1c2ccccc2c2ccccc21 | . | . | . | . | .
Cc1cc(C)c2c(ccc3cccc[n+]32)c1 | . | . | / | . | .
O=C(CNC(=O)OCc1ccccc1)NC(Cc1ccccc1)P(=O)(Oc1ccccc1)Oc1ccccc1 (centres undefined) | / | . | / | . | .
O=c1c([N+](=O)[O-])cn(O)cc1[N+](=O)[O-] | . | . | / | . | .
Cn1c(O)c(/C=C2\C=c3ccccc3=NC2=O)c(=O)n(C)c1=O | . | . | . | 75.4 | .
CCOc1cccc(N2C(=O)/C(=C/c3ccco3)C(=O)NC2=S)c1 | . | . | . | 49.5 | .
Clc1cnc(Oc2ccc(Oc3ncc(Cl)cc3Cl)cc2)c(Cl)c1 | . | . | . | . | .
O=C1NC(=O)N(c2ccc(Cl)cc2)C(=O)/C1=C/c1coc2ccc(O)cc2c1=O | . | . | . | . | .
CC(=O)C1CCC2C3CC(O)C4CC(O)CCC4(C)C3CCC12C (centres undefined) | . | . | / | . | .
COc1ccc(CN2C(=O)NC(=O)/C(=C\c3ccco3)C2=O)cc1 | . | . | . | . | .
CCSC(=O)N1CCCCCC1 | . | . | / | . | .
C=CCN1C(=O)/C(=C/c2ccc(N3CCOCC3)o2)C(=O)NC1=S | . | . | . | . | .
COc1cc(/C=C(/C)[N+](=O)[O-])ccc1OCc1ccccc1Cl | . | / | 30.0 | / | /
CN1C[C@H](CO)C=C2c3cccc4[nH]cc(c34)C[C@H]21 | . | . | . | . | 22.8
CCCCCN1C(=O)c2ccccc2[C@@]2(C(=O)OCC)Cc3cc(OC)ccc3[C@@H]12 | / | . | / | . | .
O=C(NCNC(=O)NC1C(=O)NC(=O)N1CO)NC1C(=O)NC(=O)N1CO (centres undefined) | . | . | / | . | .
CCc1ccccc1NC(=O)CSc1nnc([C@@H](N)Cc2c[nH]c3ccccc23)o1 | . | . | . | . | 23.9
SMILES | PfG6PD inh | MBD2 DNA inh | PfM18AAP inh | UHRF1 binding | PRMT1 inh
CN1C(=O)C(=Cc2ccccc2OCc2ccccc2Cl)C(=O)N(C)C1=O | . | . | . | . | 22.7
O=C1NC(=O)N(c2ccccc2)C(=O)/C1=C/c1ccc(Sc2ccccc2)o1 | . | / | . | / | /
O=P(O)(O)COc1ccccc1O | . | . | . | . | .
c1ccc2c(c1)-c1cccc3cccc-2c13 | . | . | / | . | .
C[CH2][Hg][S]c1ccccc1C(=O)O | . | . | / | . | 83.7
COc1cc(/C=C/[N+](=O)[O-])ccc1O | . | . | 29.1 | . | .
CCN(CC)c1ccc(/C=C/[N+](=O)[O-])cc1 | . | . | . | . | .
COc1c2c(cc3c1OCO3)CCN(C)C2 | . | . | / | . | .
Nc1cccc(SC2CC(=O)N(c3ccc(Cl)cc3C(=O)c3ccccc3)C2=O)c1 (centres undefined) | . | . | / | 28.0 | .
C(#CCN1CCOCC1)COC/C=C/c1ccccc1 | . | . | 31.3 | . | .
COc1ccc(C2SCC(=O)Nc3c2c(C)nn3-c2ccccc2)cc1 (centres undefined) | . | . | . | . | 23.1
CCCC(C)n1[nH]c(=O)c2c1NC(=O)CSC2c1ccc(OC)cc1 (centres undefined) | . | . | . | . | .
CNCCc1ccc(O)c(O)c1 | . | . | / | . | 21.4
O=C(O)Cn1cc(/C=C2\C(=O)NC(=O)N(c3ccc(F)cc3)C2=O)c2ccccc21 | / | / | . | / | /
O=C(O)c1cc[c]([Hg][Cl])cc1 | 121.8 | / | / | / | /
Cc1ccc(CC2C(=O)N(C)C(=O)N(C)C2=O)s1 | . | . | . | . | 21.2
O=C(Nc1ccc(C(=O)O)cc1)Oc1ccc(N(CCCl)CCCl)cc1 | / | . | / | . | .
NC(=O)Cn1cc(C=C2C(=O)NC(=O)NC2=O)c2ccccc21 | . | . | 28.6 | . | .
O=C1NC(=O)N(Cc2ccccc2)C(=O)/C1=C/C=C/c1ccco1 | . | . | . | . | 23.4
COc1cccc(N2C(=O)/C(=C/c3ccc(C)o3)C(=O)NC2=S)c1 | . | . | . | . | .
C=CCN1C(=O)NC(=O)/C(=C\c2ccc(-c3ccccc3[N+](=O)[O-])o2)C1=O | . | . | . | 55.8 | .
Cc1oc(-c2ccc(F)cc2F)nc1CN1C[C@@H]2C[C@@H](C1)c1cccc(=O)n1C2 | . | . | . | . | .
CCOc1ccc(-n2c(-c3cccs3)nc3ccccc3c2=O)cc1 | . | . | . | . | .
Clc1cc(I)cc(Cl)c1NC1=NCCN1 | . | . | / | . | .
Nc1c(Br)cc2c3c(cccc13)-c1ccccc1-2 | 125.2 | . | / | . | .
SMILES | PfG6PD inh | MBD2 DNA inh | PfM18AAP inh | UHRF1 binding | PRMT1 inh
Oc1cc2c(cc1O)[C@H]1c3ccccc3CN[C@@H]1CC2 | / | / | 89.5 | / | /
COc1cc2c(cc1O)C[C@H]1NCCc3cc4c(c-2c31)OCO4 | . | 22.6 | . | 30.5 | .
O=C1NC(=O)N(c2ccccc2)C(=O)/C1=C/c1coc2ccc(O)cc2c1=O | . | . | . | 27.4 | .
CN1C(=O)C(=Cc2ccccc2OCc2ccc(C(=O)O)cc2)C(=O)N(C)C1=O | . | . | . | . | .
Fc1ccc(CCNCc2ccc(Br)cc2)cc1 | . | . | . | 34.7 | .
O=[N+]([O-])/C=C/c1c(Cl)cccc1Cl | 101.3 | . | / | . | .
Brc1csc(N2CCNCC2)n1 | / | . | / | . | .
O=C1NC(=O)N(c2ccccc2F)C(=O)/C1=C/c1ccc(Sc2nc3ccccc3[nH]2)o1 | . | . | . | . | 25.0
CC(C)c1ccc(N2C(=O)NC(=O)/C(=C\c3cnc(-c4ccccc4)nc3)C2=O)cc1 | . | . | . | . | .
O=c1[nH]c(=O)n(Cc2ccco2)c(O)c1C=NCc1ccc2c(c1)OCO2 | . | . | . | . | 23.2

Compound activity: PubChem BioAssay, several laboratories
